Compound activity (PubChem BioAssay)
Rows were chosen to be rich in hits. Some 12% of all compounds tested hit in one or more screens of this group.
JMJD2A Tudor: qHTS Assay for Inhibitors of JMJD2A-Tudor Domain; AlphaScreen JMJD2A-Tudor / H3K4me3 peptide binding; Potency, µM (highest dose often 114 µM), for inactives: top-dose activity change, negative = inhibition, hits mostly inhibitors; 4.4% of 390,000 active; AID 504339, 2011; Lysine-specific demethylase 4A (Homo sapiens), O75164; also: % is scaled to controls: 0 for no effect and ±100 for the full control effect; nearly all actives have a fitted effect of over 50% in size
BAZ2B block: qHTS Assay for Inhibitors of BAZ2B | Bromodomain adjacent to zinc finger domain protein 2B (Homo sapiens), Q9UIF8 | AlphaScreen BAZ2B-H3K14Ac peptide displacement | Potency, µM (titrated, usually from 114 µM), for inactives: top-dose activity change, negative = inhibition, hits mostly inhibitors | 4.4% of 360,000 active | AID 504333, 2011; also: % is scaled to controls: 0 for no effect and ±100 for the full control effect; nearly all actives have a fitted effect of over 60% in size
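AlphaScreen displacement: compounds (up to 110uM) incubated 30 min at room temperature with a preformed 50 nM BAZ2B/50 nM biotinylated H3K14Ac peptide complex in PBS pH 7.4 with Tween-20. Donor and acceptor beads at 10 ug/mL final added, 20 min light-protected before reading.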
HP1b chromo inh: HTS for Inhibitors of HP1-beta Chromodomain Interactions with Methylated Histone Tails; AlphaScreen HP1-beta / biotin-H3K9me3 peptide binding; 0.56% of 390,000 active; AID 540317, 2011; Chromobox protein homolog 1 (Homo sapiens), P83916; Potency, µM (doses to about 114 µM), inactives show top-dose activity change, negative = inhibition, actives largely listed as inhibitors; also: nearly all actives have a fitted effect of over 70% in size
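AlphaScreen: HP1-beta (50 nM) preformed 30 min with biotin-H3(1-18)K9me3 peptide (50 nM) in PBS pH 7.4, 0.01% Tween-20. Compound added for 30 min at RT, then streptavidin donor/nickel chelate acceptor beads (10 ug/mL) for 30 min.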
G9a inh: qHTS Assay for Inhibitors of Histone Lysine Methyltransferase G9a. Histone-lysine N-methyltransferase EHMT2 (Homo sapiens), Q96KQ7. G9a H3K9 monomethylation, AlphaScreen, 2 h. Potency, µM (doses to about 102 µM), inactives show at the highest dose activity, negative = inhibition, most hits filed as inhibitors. 8.8% of 350,000 active; also: % is scaled to controls: 0 for no effect and ±100 for the full control effect; nearly all actives have a fitted effect of over 75% in size
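Quantitative HTS format: methyltransferase activity on a biotin-tagged H3K9 peptide is measured by AlphaScreen, using a rabbit anti-monomethyl-H3K9 antibody with streptavidin donor and anti-IgG acceptor beads. Final levels are 20 nM enzyme, 500 nM peptide, 20 uM SAM; 2 h RT.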
Sfp inh: qHTS Assay for Inhibitors of Bacillus subtilis Sfp phosphopantetheinyl transferase (PPTase); 4'-phosphopantetheinyl transferase ffp (Bacillus subtilis), Q9F4F7; Biochemical Sfp PPTase activity, qHTS; Potency, µM, for the others: largest response in the series, negative = inhibition, actives largely listed as inhibitors; 3.5% of 310,000 active;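 also: the enzyme is Sfp with the accession as filed and its product quenches rhodamine fluorescence; 0% = enzyme reaction without inhibitor and -100% = no enzyme wells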
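Compounds were incubated with enzyme (final 15 nM) for 15 min at room temperature before substrate addition started the reaction. Fluorescence at 525 nm excitation, 598 nm emission was recorded immediately and after 30 minutes.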
* = called active by the depositor; ? = inconclusive; nt = no result given; [ ] = another dose, or the depositor's remark. Calls follow the shape of the dose curve; as a rule, active = well fitted curve in the direction sought with a large enough effect; inconclusive = small, poorly fitted or top-dose-only effect, or another doubt; inactive = no such curve, though single readings can be large; an effect the other way counts as inactive or inconclusive. Potency is read from the fitted curve at half-maximal effect.

SMILES | JMJD2A Tudor | BAZ2B block | HP1b chromo inh | G9a inh | Sfp inh
O=C(COC(=O)/C=C/c1cccc(F)c1)NC1CCCCCC1 | -15% | nt | 18% | nt | nt
COc1ccc(/C=N/Nc2cc(N3CCCC3)nc(N3CCCC3)n2)cc1 | ? | ? | -10% | 22µM* | 50µM*
Cc1cc(C(=O)COC(=O)/C=C/c2cccc(Br)c2)c(C)n1C | -27% | ? | ? | 45µM* | nt
O=C(O)C(=O)/C(=C\c1ccc(Cl)cc1)c1ccc2ccccc2n1 | 22µM* | ? | 38% | 8% | -12%
N#Cc1ccc(C(=O)Nc2cc(S(=O)(=O)Nc3ccc(Cl)cc3)ccc2N2CCCCC2)cc1 | ? | -23% | ? | 7.1µM* | 22µM*
COC(=O)Cc1cc(C)cc2c(=O)cc(-c3ccoc3)oc12 | -28% | nt | 54% | nt | nt
C=CCOc1ccc(/C(O)=C2/C(=O)C(=O)N(CCCN3CCOCC3)C2c2ccccc2)cc1 (configuration not stated) | ? | nt | -7% | nt | nt
Cc1cccc(OCC(=O)N(C)c2c(N)n(Cc3ccccc3)c(=O)[nH]c2=O)c1C | -13% | 0% | 35% | 11%[12.7 µM] | nt
Nc1nn(-c2ccccc2)c(N)c1N=Nc1ccccc1 | ? | 40µM* | ? | ? | -5%
COCC1CCN(C(=O)c2cc(COc3ccc4ncccc4c3)on2)CC1 | 16µM* | -1% | 0% | nt | 13%
CN(N=O)C(=O)N[C@H]1C(O)C(O)C(CO)O[C@@H]1O (some centres not stated) | nt | nt | nt | -48%[2.33 µM] | 12%
CCOC(=O)C1CCN(C(=S)Nc2ccccc2)CC1 | -2% | -10% | 24% | nt | -11%
COc1cc(/C=N/Nc2nc(N3CCCC3)nc(N3CCCC3)n2)ccc1O | -24% | -22% | 6% | ? | 9%
CC(C)(C)c1ccc(O)c(/C=N\O)c1 | ? | -7% | 30% | 29%[59 µM] | 22%
Cc1ccc(NCCCn2ccc(NC(=O)OCc3ccccc3)nc2=O)cc1C | 56µM* | nt | ? | nt | nt
Cc1ccc(NS(=O)(=O)c2ccc3c(c2)CCC(C)(C)O3)cc1C | -6% | nt | nt | nt | nt
Cc1ccc2nc(NS(=O)(=O)c3cn(C)nc3C)sc2c1 | -19% | 2% | 25% | 34% | 8%
Oc1ccc(/C=N/N=C/c2ccc(O)c(O)c2)cc1O | 7.9µM* | 10µM* | -27% | 35µM* | -16%
CCCCC[C@]12Cc3cc(OC)c(OC)cc3C(O1)c1c(cc(C)n(-c3ccccc3)c1=O)O2 | nt | 11µM* | nt | 8%[2.33 µM] | -11%
CC(C)CC(NC(=O)C1CCCCC1)C(=O)NC(C)c1ccccc1 (configuration not stated) | -14% | -12% | 11% | -32% | 3%
Cc1ccnc(N=Cc2c(O)ccc3oc4c(c23)CCCC4)c1 | nt | 68% | nt | 74%[59 µM] | -13%
CCOc1ccc(CCNC(=O)CSC(=S)N2CCCC2)cc1OCC | ? | 7% | -5% | 40µM* | nt
Cc1ccc(Nc2nc3nonc3nc2Nc2cccc(C(F)(F)F)c2)cc1Cl | ? | ? | 5% | ? | nt
NS(=O)(=O)c1ccc(NS(=O)(=O)c2ccc(C3CNC(=O)C3)cc2)cc1 (configuration not stated) | 50µM* | -2% | 8% | -35% | 14%
Cc1ccccc1Cc1c(C)nc2nc(SCC(=O)NCCCN3CCCC3)nn2c1C | -24% | -32% | 1% | ? | 10%
N#CC1=C(N)C(C#N)(C#N)[C@H](c2c(F)cccc2F)[C@H]2CC3(CC=C12)OCCO3 | -15% | -14% | 31% | 50µM* | -9%
CCOC(=O)c1cc(-c2ccc(OC)cc2)n[nH]1 | -7% | 1% | 36% | nt | 5%
Cc1cc(Cl)ccc1OCC(=O)N[C@@H](Cc1ccccc1)c1nc2ccccc2[nH]1 | -17% | 56µM* | 34% | ? | 7%
